# According to the supplement of paper PMC10849652:
# Of roughly 7,900 targets only a part is listed; those with a hit were picked by preference. About 0.6% of all pairs of compound and target were hits. Values without a mark were called inactive.
# What was measured:
# Experiment in all cases: log2 fold change, soluble protein after heating vs DMSO (PISA); higher = thermal stabilisation; K562 cells, 10 uM, 30 min; active = over 0.2 and 3.5 SD of the protein, either way, in both replicates (recomputed)
# [1] = compound: CS(=O)(=O)c1ccc(-c2cnc(N)c(C(=O)Nc3ccccc3)n2)cc1
# In short: (§1)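 K562 cells at 2×10^6 cells/mL were exposed to 10 μM compound for 30 min, then aliquots were heated for 3 min across 48°C-58°C, pooled, and extracted in PBS containing 0.5% NP-40 at 4°C. The supernatant after 21,000xg for 90 min was taken as soluble protein and measured by TMTpro 16plex LC-MS/MS with channel sums equalised. Thermal stability is reported relative to control samples, with values from duplicates. Fold changes are given on a log2 scale.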
# [2] = compound: C[C@@H](Oc1cc(-c2cnn(C3CCNCC3)c2)cnc1N)c1c(Cl)ccc(F)c1Cl [crizotinib]
# In short: as §1
# [3] = compound: C[C@@H]1COCCN1C2=NC(=NC(=C2)C3(CC3)S(=O)(=O)C)C4=C5C=CNC5=CC=C4
# In short: as §1
# [4] = compound: C[C@H](C1=CC=C(C=C1)C(=O)NC2=C3C=CNC3=NC=C2)N
# In short: as §1
# [5] = compound: C[C@H](Nc1ncnc2nc[nH]c12)c1cc2cccc(Cl)c2c(=O)n1-c1ccccc1 [duvelisib]
# In short: as §1
# [6] = compound: Cc1cc(Nc2cc(CN3CCOCC3)c3nc(C)c(Cc4ccc(Cl)cc4F)n3n2)n[nH]1 [gandotinib]
# In short: as §1
# [7] = compound: Cc1cc(Nc2cc(N3CCN(C)CC3)nc(Sc3ccc(NC(=O)C4CC4)cc3)n2)n[nH]1 [tozasertib]
# In short: as §1
# [8] = compound: Cc1cc(SCc2sc(-c3ccc(C(F)(F)F)cc3)nc2C)ccc1OCC(=O)O
# In short: as §1
# [9] = compound: Cc1ccc(-n2nc(C(C)(C)C)cc2NC(=O)Nc2ccc(OCCN3CCOCC3)c3ccccc23)cc1 [doramapimod]
# In short: as §1
# [10] = compound: Cc1ccc(C(=O)N(CCCN)[C@@H](c2nc3cc(Cl)ccc3c(=O)n2Cc2ccccc2)C(C)C)cc1 [ispinesib]
# In short: as §1
# UniProt Q8N4Q1, sequence (Q8N4Q1 whole entry, looked up): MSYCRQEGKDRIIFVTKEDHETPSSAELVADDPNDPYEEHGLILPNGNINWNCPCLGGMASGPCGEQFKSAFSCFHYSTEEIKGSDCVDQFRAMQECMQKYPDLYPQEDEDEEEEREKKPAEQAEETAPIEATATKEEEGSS
# UniProt Q96G28, sequence (Q96G28 whole entry, looked up): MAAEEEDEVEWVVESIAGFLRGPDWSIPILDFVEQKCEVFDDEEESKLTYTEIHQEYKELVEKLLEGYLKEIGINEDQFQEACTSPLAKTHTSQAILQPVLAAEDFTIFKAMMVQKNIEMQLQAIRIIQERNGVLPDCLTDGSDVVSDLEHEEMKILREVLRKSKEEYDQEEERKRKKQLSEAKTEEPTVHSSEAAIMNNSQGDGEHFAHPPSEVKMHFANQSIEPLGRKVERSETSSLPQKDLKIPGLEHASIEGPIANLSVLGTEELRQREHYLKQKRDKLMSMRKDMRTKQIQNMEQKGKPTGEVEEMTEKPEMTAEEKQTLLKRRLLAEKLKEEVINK
# UniProt P16152, sequence (P16152 whole entry, looked up): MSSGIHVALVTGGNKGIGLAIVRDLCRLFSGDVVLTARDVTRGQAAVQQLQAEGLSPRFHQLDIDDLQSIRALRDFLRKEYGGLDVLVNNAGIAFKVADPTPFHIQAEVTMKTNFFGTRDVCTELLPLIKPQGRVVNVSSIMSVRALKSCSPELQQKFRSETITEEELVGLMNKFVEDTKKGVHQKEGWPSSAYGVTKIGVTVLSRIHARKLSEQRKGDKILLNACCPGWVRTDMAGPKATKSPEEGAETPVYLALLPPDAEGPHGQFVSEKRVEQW
# UniProt Q00587, sequence (Q00587 whole entry, looked up): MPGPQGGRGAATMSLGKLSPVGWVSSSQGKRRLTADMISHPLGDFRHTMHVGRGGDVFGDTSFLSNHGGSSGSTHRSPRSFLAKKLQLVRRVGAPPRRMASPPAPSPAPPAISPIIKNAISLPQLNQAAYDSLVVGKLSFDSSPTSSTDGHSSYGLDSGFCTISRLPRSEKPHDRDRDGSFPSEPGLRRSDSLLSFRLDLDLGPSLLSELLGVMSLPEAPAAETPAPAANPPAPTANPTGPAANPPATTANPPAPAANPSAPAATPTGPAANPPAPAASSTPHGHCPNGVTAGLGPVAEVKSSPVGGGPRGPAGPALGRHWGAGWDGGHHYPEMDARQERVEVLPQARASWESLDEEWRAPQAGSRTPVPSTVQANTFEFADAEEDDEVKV
# UniProt Q9P031, sequence (Q9P031 whole entry, looked up): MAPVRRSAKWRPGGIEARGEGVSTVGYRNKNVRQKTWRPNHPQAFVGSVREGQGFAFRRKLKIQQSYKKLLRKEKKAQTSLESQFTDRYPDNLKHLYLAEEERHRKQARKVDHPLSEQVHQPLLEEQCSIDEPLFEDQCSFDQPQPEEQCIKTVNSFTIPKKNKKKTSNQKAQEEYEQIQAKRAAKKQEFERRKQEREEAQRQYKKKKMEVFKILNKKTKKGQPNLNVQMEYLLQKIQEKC
# UniProt Q9Y6K0, sequence (Q9Y6K0 whole entry, looked up): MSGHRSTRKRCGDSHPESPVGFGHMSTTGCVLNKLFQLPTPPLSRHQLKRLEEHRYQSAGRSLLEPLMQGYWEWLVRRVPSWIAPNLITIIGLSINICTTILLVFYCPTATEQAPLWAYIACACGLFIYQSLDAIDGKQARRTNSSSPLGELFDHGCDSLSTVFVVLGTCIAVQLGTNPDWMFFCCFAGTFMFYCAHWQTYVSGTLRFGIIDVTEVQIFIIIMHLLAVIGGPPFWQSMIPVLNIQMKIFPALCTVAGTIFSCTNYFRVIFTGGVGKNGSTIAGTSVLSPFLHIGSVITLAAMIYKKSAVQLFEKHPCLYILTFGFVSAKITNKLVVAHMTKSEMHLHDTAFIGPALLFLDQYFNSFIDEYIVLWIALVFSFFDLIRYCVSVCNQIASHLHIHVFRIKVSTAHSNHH
# UniProt Q9Y6H1, sequence (Q9Y6H1 whole entry, looked up): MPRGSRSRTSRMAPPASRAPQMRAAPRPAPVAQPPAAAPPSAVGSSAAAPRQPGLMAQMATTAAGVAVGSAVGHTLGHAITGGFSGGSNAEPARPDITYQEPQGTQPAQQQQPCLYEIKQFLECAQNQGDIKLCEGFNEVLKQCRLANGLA
# UniProt O75390, sequence (O75390 whole entry, looked up): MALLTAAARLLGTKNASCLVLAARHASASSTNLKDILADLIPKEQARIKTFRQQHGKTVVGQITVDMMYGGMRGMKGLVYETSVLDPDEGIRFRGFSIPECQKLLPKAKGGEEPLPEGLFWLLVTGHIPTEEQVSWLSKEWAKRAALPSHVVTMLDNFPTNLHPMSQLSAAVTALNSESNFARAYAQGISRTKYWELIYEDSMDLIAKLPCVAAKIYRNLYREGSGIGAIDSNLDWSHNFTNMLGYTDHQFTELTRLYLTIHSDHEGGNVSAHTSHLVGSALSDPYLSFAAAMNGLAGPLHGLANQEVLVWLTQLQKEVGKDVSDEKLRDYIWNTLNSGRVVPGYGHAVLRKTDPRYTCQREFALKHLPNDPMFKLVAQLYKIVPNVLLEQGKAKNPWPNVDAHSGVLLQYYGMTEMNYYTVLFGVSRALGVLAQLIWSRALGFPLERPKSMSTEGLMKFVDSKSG
# UniProt P41240, sequence (P41240 whole entry, looked up): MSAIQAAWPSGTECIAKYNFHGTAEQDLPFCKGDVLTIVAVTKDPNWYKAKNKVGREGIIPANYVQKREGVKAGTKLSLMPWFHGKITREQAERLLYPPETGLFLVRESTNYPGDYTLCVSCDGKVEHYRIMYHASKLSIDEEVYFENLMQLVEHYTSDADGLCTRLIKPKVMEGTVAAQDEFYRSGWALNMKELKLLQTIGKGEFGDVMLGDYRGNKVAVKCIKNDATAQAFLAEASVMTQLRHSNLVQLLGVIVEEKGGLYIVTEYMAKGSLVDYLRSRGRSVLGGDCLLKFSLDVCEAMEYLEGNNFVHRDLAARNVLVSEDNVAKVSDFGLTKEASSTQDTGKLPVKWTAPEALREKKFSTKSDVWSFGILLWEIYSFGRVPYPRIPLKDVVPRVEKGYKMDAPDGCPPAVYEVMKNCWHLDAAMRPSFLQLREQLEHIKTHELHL
# UniProt Q13555, sequence (Q13555 whole entry, looked up): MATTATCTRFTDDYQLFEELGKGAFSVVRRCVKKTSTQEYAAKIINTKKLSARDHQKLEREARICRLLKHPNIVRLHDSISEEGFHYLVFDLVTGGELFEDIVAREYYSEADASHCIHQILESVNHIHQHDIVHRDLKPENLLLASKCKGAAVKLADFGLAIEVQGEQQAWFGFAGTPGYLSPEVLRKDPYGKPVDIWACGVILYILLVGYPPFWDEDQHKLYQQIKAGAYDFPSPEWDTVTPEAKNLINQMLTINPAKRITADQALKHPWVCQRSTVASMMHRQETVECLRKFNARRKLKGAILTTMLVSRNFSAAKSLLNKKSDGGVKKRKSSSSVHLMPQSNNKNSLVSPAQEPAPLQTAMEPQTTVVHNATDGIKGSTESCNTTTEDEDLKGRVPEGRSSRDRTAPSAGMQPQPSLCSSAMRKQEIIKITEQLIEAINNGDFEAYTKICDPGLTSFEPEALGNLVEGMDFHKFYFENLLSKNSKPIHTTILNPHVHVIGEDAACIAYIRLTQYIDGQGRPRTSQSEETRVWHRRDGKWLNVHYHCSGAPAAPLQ
# UniProt P33240, sequence (P33240 whole entry, looked up): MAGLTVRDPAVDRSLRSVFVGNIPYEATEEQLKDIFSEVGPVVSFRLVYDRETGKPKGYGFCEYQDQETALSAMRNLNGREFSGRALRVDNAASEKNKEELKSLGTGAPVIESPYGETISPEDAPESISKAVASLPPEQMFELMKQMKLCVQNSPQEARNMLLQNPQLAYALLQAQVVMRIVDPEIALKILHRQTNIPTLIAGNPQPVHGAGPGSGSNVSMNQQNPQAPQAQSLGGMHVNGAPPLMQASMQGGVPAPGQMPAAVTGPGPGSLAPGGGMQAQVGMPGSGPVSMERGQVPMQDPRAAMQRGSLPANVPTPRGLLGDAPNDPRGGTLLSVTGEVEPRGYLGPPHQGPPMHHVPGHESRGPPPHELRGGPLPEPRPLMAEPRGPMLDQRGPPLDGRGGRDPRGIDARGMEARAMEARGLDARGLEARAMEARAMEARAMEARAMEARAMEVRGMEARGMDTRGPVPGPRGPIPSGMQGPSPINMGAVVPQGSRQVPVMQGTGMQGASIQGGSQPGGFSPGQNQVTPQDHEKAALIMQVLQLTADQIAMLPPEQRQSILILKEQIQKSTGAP
# UniProt A6NHX0, sequence (A6NHX0 whole entry, looked up): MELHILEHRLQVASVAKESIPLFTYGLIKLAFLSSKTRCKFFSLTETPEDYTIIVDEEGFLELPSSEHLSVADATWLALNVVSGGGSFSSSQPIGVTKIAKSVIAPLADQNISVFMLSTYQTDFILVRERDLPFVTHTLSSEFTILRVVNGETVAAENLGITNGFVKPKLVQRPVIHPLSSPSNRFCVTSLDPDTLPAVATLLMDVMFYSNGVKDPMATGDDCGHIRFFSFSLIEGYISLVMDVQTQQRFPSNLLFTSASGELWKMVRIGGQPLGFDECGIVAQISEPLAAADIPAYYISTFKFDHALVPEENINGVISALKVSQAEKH
# UniProt P55211, sequence (P55211 whole entry, looked up): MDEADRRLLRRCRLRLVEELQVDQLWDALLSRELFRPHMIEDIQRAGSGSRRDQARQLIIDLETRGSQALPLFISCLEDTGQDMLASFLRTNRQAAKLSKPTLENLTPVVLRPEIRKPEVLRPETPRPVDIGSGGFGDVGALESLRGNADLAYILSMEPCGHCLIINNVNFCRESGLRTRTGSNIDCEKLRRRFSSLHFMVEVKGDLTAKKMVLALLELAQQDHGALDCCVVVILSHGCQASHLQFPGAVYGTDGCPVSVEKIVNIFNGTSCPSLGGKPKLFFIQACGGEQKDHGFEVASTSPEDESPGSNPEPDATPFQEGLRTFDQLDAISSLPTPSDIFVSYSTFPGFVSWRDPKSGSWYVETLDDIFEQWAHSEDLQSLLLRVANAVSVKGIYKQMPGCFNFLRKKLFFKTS
# UniProt Q5RI15, sequence (Q5RI15 whole entry, looked up): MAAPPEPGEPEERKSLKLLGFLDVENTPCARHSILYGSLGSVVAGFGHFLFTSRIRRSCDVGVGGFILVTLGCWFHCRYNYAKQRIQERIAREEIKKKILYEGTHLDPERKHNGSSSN
Target,log2 fold change [1],log2 fold change [2],log2 fold change [3],log2 fold change [4],log2 fold change [5],log2 fold change [6],log2 fold change [7],log2 fold change [8],log2 fold change [9],log2 fold change [10]
COX20 isoform 2 (UniProt Q5RI15),-0.043,0.063,-0.098,0.01,-0.017,-0.385,0.022,-0.001,-0.001,-0.017
CNTN4 (UniProt Q8IWV2),-0.03,0.064,0.148,-0.099,0.102,0.144,-0.051,-0.087,-0.095,-0.046
COX6B1 (UniProt P14854),-0.001,0.184,0.195,0,0.163,-0.027,0.105,0,-0.06,0.226
COX5B (UniProt P10606),-0.07,0.186,0.081,-0.169,0.124,0.218,0.077,-0.001,0.022,0.265
CS (UniProt O75390),0.044,-0.122,0.072,-0.034,0.059,-0.037,0.027,0.061,0.017,-0.157
CHCHD2 (UniProt Q9Y6H1),0,0.161,-0.017,-0.075,0.097,-0.107,0.059,-0.016,-0.037,0.066
CSK (UniProt P41240),0.082,-0.033,0.112,-0.004,-0.018,-0.018,0.026,0.046,0.003,-0.028
COCH (UniProt O43405),-0.051,-0.05,-0.033,-0.016,-0.052,0.059,0.154,-0.053,0.052,-0.042
CFAP36 isoform 2 (UniProt Q96G28),-0.013,-0.201,0.078,-0.394 (active),0.133,-0.048,0.587 (active),-0.007,0.096,-0.053
CDC42EP1 (UniProt Q00587),-0.006,-0.566 (active),0.019,-0.041,-0.061,-0.524 (active),-0.192,0.073,0.076,-0.327
CEPT1 (UniProt Q9Y6K0),0.055,-0.226,0.146,0.042,-0.022,-0.268,-0.019,0.047,0.021,-0.214
CASTOR2 (UniProt A6NHX0),-0.053,0.045,0.088,-0.022,0.075,-0.018,-0.113,0.008,0.037,0.018
CDK5RAP3 isoform 4 (UniProt Q96JB5),-0.017,-0.054,0.044,-0.038,0.005,-0.051,0.015,0.016,-0.033,-0.036
CASP10 isoform 4 (UniProt Q92851),0.006,-0.102,0.015,-0.137,-0.08,-0.128,0.177,0.201,0.028,-0.075
COMMD2 (UniProt Q86X83),-0.048,-0.13,0.102,0.037,0.097,-0.029,0.082,-0.018,-0.012,0.014
CRK (UniProt P46108),0.043,-1.02 (active),0.008,-0.064,-0.025,-0.096,-0.254,0.058,0.01,-0.004

Target,log2 fold change [1],log2 fold change [2],log2 fold change [3],log2 fold change [4],log2 fold change [5],log2 fold change [6],log2 fold change [7],log2 fold change [8],log2 fold change [9],log2 fold change [10]
CSNK1A1 (UniProt P48729),-0.093,-0.115,-0.114,-0.073,-0.04,0.014,-0.034,0.017,0.024,-0.125
CBX5 (UniProt P45973),0.012,0.128,-0.037,-0.058,0.029,-0.015,-0.01,0.059,-0.045,0.092
CCDC9 (UniProt Q9Y3X0),-0.046,0.016,-0.063,0.105,-0.04,0.194,-0.083,-0.012,-0.008,-0.215
CHD4 isoform 2 (UniProt Q14839),-0.02,-0.08,0.098,0.057,-0.021,-0.009,0.233,0.186,0.014,-0.05
CBR1 (UniProt P16152),0.006,0.048,0.052,-0.163,0.038,0.034,-0.025,-0.024,0.003,0.194
CAMK2G isoform 6 (UniProt Q13555),-0.02,-0.146,-0.064,-0.116,-0.025,-0.041,0.028,-0.004,0.073,0
CD55 isoform 7 (UniProt P08174),-0.023,0.081,-0.096,-0.14,-0.021,0.052,0.067,-0.031,0.02,0.132
CHCHD4 isoform 2 (UniProt Q8N4Q1),-0.041,0.017,0.156,-0.272,-0.217,-0.079,0.182,0.022,0.069,-0.074
CELF2 isoform 3 (UniProt O95319),-0.107,0.098,0.006,-0.038,-0.027,-0.027,-0.054,0.102,0.05,-0.066
CASP9 (UniProt P55211),0.088,0.002,0.014,0.014,0.104,-0.152,0.138,0.064,0.05,0.037
CD151 (UniProt P48509),-0.151,0.208,0.07,-0.089,0.138,-0.19,-0.04,-0.043,-0.056,0.068
CCDC59 (UniProt Q9P031),0.09,-0.084,0,0.389,-0.157,0.186,0.01,0.006,0.164,-0.136
CDC42BPA isoform 6 (UniProt Q5VT25),0.03,-0.477 (active),-0.016,-0.596 (active),0.145,-0.148,-0.048,0.002,0.071,-0.049
CLPTM1L (UniProt Q96KA5),0.036,-0.08,0.025,-0.013,0.047,-0.268 (active),0.012,0,-0.012,-0.326 (active)
CSTF2 (UniProt P33240),0.016,0.075,0.14,-0.042,0.029,0.048,0.033,-0.011,0.028,0.068
